The record followed here is ChEMBL document CHEMBL1201862, “PubChem BioAssay data set” (2004).

Structures are written as SMILES. About 2,100 (0.53%) of roughly 400,000 compounds were called active. About 14% were inconclusive and are not listed. The rule behind the calls is not given here. For the sample, actives were picked, then their nearest neighbours and some compounds at random.

The target of the assay is Ataxin-2 (Homo sapiens) (UniProt Q99700). In words: qHTS for Inhibitors of ATXN expression. Type of assay: functional. (In general: In qHTS, concentration-response curves come from the screen itself.)
Sequence of Ataxin-2 (Homo sapiens) (Q99700 whole entry): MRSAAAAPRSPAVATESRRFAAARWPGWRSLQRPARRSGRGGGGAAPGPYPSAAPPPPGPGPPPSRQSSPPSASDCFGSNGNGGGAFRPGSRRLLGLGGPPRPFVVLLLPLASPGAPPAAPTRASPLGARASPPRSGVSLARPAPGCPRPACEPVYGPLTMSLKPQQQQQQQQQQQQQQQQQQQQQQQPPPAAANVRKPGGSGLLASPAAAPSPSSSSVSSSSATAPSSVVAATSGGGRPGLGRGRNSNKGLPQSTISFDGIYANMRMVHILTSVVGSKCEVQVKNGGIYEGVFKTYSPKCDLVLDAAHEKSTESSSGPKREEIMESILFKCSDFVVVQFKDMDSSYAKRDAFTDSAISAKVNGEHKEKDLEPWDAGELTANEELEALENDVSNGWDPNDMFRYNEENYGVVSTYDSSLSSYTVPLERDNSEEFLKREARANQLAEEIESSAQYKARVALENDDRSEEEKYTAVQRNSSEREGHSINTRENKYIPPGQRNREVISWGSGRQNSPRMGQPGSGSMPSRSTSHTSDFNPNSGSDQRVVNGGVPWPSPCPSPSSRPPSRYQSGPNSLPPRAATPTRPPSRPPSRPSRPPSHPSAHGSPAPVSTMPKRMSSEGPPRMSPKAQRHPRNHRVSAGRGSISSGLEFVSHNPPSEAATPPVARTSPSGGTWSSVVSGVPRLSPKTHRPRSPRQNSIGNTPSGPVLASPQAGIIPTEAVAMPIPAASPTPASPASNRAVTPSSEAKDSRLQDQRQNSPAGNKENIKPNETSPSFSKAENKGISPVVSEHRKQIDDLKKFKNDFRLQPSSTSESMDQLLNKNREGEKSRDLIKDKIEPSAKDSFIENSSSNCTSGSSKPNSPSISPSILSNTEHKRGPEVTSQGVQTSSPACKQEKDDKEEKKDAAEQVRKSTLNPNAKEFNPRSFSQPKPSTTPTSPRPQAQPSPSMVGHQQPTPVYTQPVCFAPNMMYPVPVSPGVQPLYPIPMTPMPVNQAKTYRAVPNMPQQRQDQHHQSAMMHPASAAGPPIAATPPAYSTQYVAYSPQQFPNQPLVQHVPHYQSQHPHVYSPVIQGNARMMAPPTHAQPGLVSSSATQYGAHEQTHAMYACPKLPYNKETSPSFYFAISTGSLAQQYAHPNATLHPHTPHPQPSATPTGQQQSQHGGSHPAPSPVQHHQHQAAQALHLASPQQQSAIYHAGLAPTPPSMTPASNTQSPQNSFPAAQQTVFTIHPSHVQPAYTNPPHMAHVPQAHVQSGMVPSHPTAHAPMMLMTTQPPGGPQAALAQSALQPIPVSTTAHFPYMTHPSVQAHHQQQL
As for `N#Cc1c(Cl)nc(-c2ccncc2)nc1-c1ccccc1`, the Potency result is “inactive”.

Regarding `CCOC(=O)c1cc2c(=O)n3ccccc3nc2n(Cc2ccco2)/c1=N/C(=O)c1ccccc1OCC`, the Potency entry was “inactive”.

Take `Cc1c(CCC(=O)O)c(=O)oc2c(C)c3occ(-c4ccc(Cl)cc4)c3cc12`: the Potency entry is “inactive”.

`COc1ccc(-c2cc3ccc(O)cc3oc2=O)cc1`: the Potency entry is “inactive”.

On to `C#CCN(C[C@H]1[C@H](OC(=O)NC2CCCC2)[C@H](OC(=O)NC2CCCC2)C[C@@H](C(=O)OC)[C@H]1C(=O)OC)S(=O)(=O)c1ccc(C)cc1`, for which the Potency was 39.8 µM (active).

As for `CC1=C(C(=O)Nc2nc3ccccc3s2)C(c2ccco2)C(C#N)=C(SCC(=O)NC2CCCCC2)N1` (stereo not drawn), the Potency entry was “inactive”.

On to `CCCn1c(SCC(=O)NCCCN2CCCC2=O)nc2ccccc2c1=O`, for which the Potency result was “inactive”.

In the case of `CCCn1c(=O)c(C(=O)Nc2ncccc2O)c(O)c2ccccc21`, the Potency entry is “inactive”.

Consider `O=C(C#Cc1ccccc1)c1cccc([N+](=O)[O-])c1`, for which the Potency was 17.8 µM (active).

For `COc1ccc2nc(NN=C3C(=O)CC(C)(C)CC3=O)sc2c1`, the Potency is 33.6 µM (active).

For the compound `CCc1ccc(S(=O)(=O)Nc2ccc(-c3nc4cccnc4s3)cc2)s1`, the Potency result is “inactive”.

Turning to `COc1ccc(C2OC3=Nc4cc(C)c(C)cc4NC3=C2O)cc1` (stereo not drawn), the Potency result is “inactive”.

`COc1c(C)cc(S(=O)(=O)N2CCOCC2)c(C)c1C`: the Potency result was “inactive”.

`COC(=O)Cc1c(C)c2ccc3c(c2oc1=O)CN(Cc1ccc(C)cc1)CO3`: the Potency result is “inactive”.

Consider `O=S(=O)(c1ccccc1)N1CCN=C1SCc1cccnc1`, for which the Potency result is “inactive”.

As for `COC(=O)C1=CN(C(C)C)C=C(C(=O)OC)C1c1cccc(OC)c1`, the Potency result was “inactive”.

As for `CCCCN(CCCC)S(=O)(=O)c1ccc(C(=O)Nc2sc3c(c2C(N)=O)CCN(CC)C3)cc1`, the Potency result is “inactive”.

Consider `Cc1nn(C)c(Sc2ccccn2)c1[N+](=O)[O-]`, for which the Potency entry was “inactive”.

Consider `CCN1CCN(Cc2c(O)ccc3c2O/C(=C\c2ccccc2)C3=O)CC1`, for which the Potency entry was “inactive”.

As for `O=C(NC1CCCCC1)c1cccc2c1C(=O)c1ccc(N3CCC(Cc4ccccc4)CC3)cc1S2(=O)=O`, the Potency result is “inactive”.

Regarding `CCc1noc(C)c1C(=O)N1CCN(c2cccc(Cl)c2)CC1`, the Potency entry was “inactive”.

As for `Cc1c(O)ccc2c(CC(=O)N[C@@H](Cc3ccccc3)C(=O)O)cc(=O)oc12`, the Potency result is “inactive”.

For the compound `CC(C)(C)SCCNS(=O)(=O)c1ccc(C#N)cc1`, the Potency result was “inactive”.

As to `C=CCN=C(S)Nc1ccc(C)c(S(=O)(=O)N2CCCCC2)c1`, the Potency result is “inactive”.

On to `COc1ccc(/C=C/C(=O)Nc2cccnc2)cc1OC`, for which the Potency entry is “inactive”.

In the case of `CC(C)CN(CC(C)C)CC(O)Cn1cc(/C=C/C(=O)c2ccccc2)c2ccccc21` (stereo not drawn), the Potency entry was “inactive”.

Take `Oc1nc2ccccc2nc1Cc1ccc(Cl)cc1`: the Potency result is “inactive”.

Regarding `CCN(CC)c1cc(C)c2cc(NC(=O)c3cccc(F)c3)ccc2n1`, the Potency is 39.8 µM (active).

As for `CCc1c(C)c2cc3c(c(C)c2oc1=O)OCN(CCc1ccc(OC)c(OC)c1)C3`, the Potency result was “inactive”.

Regarding `COc1ccc(C(NC(=O)C2CCN(CCOc3ccc(Cl)cc3Cl)CC2)c2ccccc2C)cn1` (stereo not drawn), the Potency is 31.6 µM (active).

As to `CC(C)(C)CC(C)(C)NCC(O)COCCOc1ccc(Br)cc1` (stereo not drawn), the Potency was 39.8 µM (active).

Regarding `CC1=C(C(=O)N2CCCC(C(=O)c3cccc(C(F)(F)F)c3)C2)OCCO1` (stereo not drawn), the Potency entry was “inactive”.

As to `COc1ccccc1/C=C/c1nc(C#N)c(N(C)C)o1`, the Potency result is “inactive”.

On to `COc1ccc(/C=C/C(=O)C2C(=O)C=C(C)OC2=O)cc1O` (stereo not drawn), for which the Potency entry is “inactive”.

Consider `O=C1c2cccc3c(N4CCCCC4)ccc(c23)C(=O)N1c1ccc(O)cc1`, for which the Potency entry was “inactive”.

Turning to `Cc1cccn2c(=O)c3cc(C(N)=S)c(=N)n(CCCOC(C)C)c3nc12`, the Potency result is “inactive”.

Take `CCCCCCCCN1C(=O)[C@H](CC(=O)NCCC(C)C)C[C@@]2(C(=O)OCC)CCCC=C12`: the Potency is 39.8 µM (active).

For the compound `O=C/C(=N\Nc1ccccc1)C(=O)c1ccc(Cl)cc1`, the Potency is 9.47 µM (active).

For the compound `CN1CCN(c2ccc3sc(-n4ccc5ccccc54)nc3c2)CC1`, the Potency was 39.8 µM (active).

`O=c1c2cc(F)ccc2sn1-c1ccc(F)cc1`: the Potency was 35.5 µM (active).

Consider `O=C(C1CCCCC1)N1CCC(O)(c2ccc(Cl)cc2)CC1`, for which the Potency result was “inactive”.

Regarding `COc1cc2c(cc1NC(=O)C(Cl)Cl)-c1ccc(NC(=O)C(Cl)Cl)cc1C2`, the Potency was 16.8 µM (active).

`COc1ccc(C2=NN(c3ccc(C(=O)O)cc3)C(c3ccc(OC)c(OC)c3)C2)cc1` (stereo not drawn): the Potency entry was “inactive”.

In the case of `CCOC(=O)C1CCCN(S(=O)(=O)c2ccc3c4c(cccc24)C(=O)N3CC)C1` (stereo not drawn), the Potency result is “inactive”.

Turning to `COc1ccccc1CNC(=O)c1cnn(-c2nccc(-c3cccs3)n2)c1C`, the Potency result is “inactive”.

As for `COc1ccccc1[C@H]1C(c2cccc(Cl)c2)=NN(c2ccccc2)[C@@H]1CO`, the Potency entry is “inactive”.

In the case of `O=[N+]([O-])c1cccc(NC(=S)N2CCOCC2)c1`, the Potency result was “inactive”.

Take `O=C(Nc1ccc2c(c1)OCCO2)c1cccc2nc3ccccc3nc12`: the Potency is 35.5 µM (active).

For the compound `O=[N+]([O-])c1ccccc1S(=O)(=O)N1CCN(Cc2ccccc2)CC1`, the Potency result was “inactive”.

For the compound `CC(=O)Oc1ccc(-c2cc3c(OC(C)=O)cc(OC(C)=O)cc3oc2=O)cc1`, the Potency result was “inactive”.

Take `COc1ccccc1OCc1ccc(C(=O)NC(C)c2ccccc2)o1` (stereo not drawn): the Potency result was “inactive”.

In the case of `CN1CCN(c2ccccc2NC(=S)NC(=O)c2cc3ccccc3o2)CC1`, the Potency is 39.8 µM (active).

On to `Nc1ccccc1SC(CC(=O)c1ccccc1)c1cccc([N+](=O)[O-])c1` (stereo not drawn), for which the Potency was 2.82 µM (active).

Turning to `Cc1cc(=O)oc2c(CN3CCCC3)c(O)c(Cl)cc12`, the Potency entry is “inactive”.

Take `C/C(=N/NC(=O)c1sc(NS(=O)(=O)c2ccc(C)cc2)nc1C)c1sc(N)nc1C`: the Potency entry is “inactive”.

Turning to `CC(C)CC(=O)NC(=S)NCc1ccccc1`, the Potency entry is “inactive”.

On to `NC(=O)C[n+]1cccc(C(=O)Nc2ccccc2)c1`, for which the Potency result was “inactive”.

On to `N#Cc1ccc(OCC(O)CS(=O)(=O)c2ccc(F)cc2)cc1` (stereo not drawn), for which the Potency entry is “inactive”.

`Cn1c(N)nc2nc(CCc3ccccc3)c(O)nc2c1=O`: the Potency result was “inactive”.

`CC(C)NC(=O)N1c2ccccc2Sc2ccccc21`: the Potency result is “inactive”.

On to `CN1CCN(/C=N/c2nc3ccccc3nc2N2CCCC2)CC1`, for which the Potency entry was “inactive”.

For the compound `COc1ccc(Cl)cc1NC(=O)Cn1c(=O)n(CCCC(=O)NCCc2ccc(OC)c(OC)c2)c(=O)c2ccccc21`, the Potency is 39.8 µM (active).

In the case of `C=CCNC(=O)C(C#N)c1nc2ccccc2nc1N1CCCCCC1` (stereo not drawn), the Potency entry was “inactive”.

For `Cc1ccc2sc(N(CCCN(C)C)C(=O)CCS(=O)(=O)c3ccccc3)nc2c1C`, the Potency is 22.4 µM (active).

Regarding `CCN(CC)c1cc(C)c2cc(NC(=O)c3cc(OC)cc(OC)c3)ccc2n1`, the Potency is 35.5 µM (active).

Take `COc1cc2c(cc1OC)CN(C(=O)CSc1ccc(F)cc1)CC2`: the Potency entry is “inactive”.

As to `COc1ccc(-c2cn3nc(SCC(=O)NCC4CCCO4)ccc3n2)cc1` (stereo not drawn), the Potency result was “inactive”.

For the compound `Cc1ccc(Cn2ncc(Cl)c(Cl)c2=O)cc1`, the Potency was 39.8 µM (active).

In the case of `COc1cccc2[nH]c(C(=O)NCCCN3CCCC3=O)cc12`, the Potency entry is “inactive”.

`CC(C)=CCC/C(C)=C/CNC(=O)C[C@H]1C[C@H](C(=O)N2CCOCC2)[C@@]2(C)c3[nH]c4cc(-c5ccco5)ccc4c3CCN2C1=O`: the Potency is 39.8 µM (active).

In the case of `O=C(CCl)NNc1nc(-c2ccccc2)c2cc(Cl)ccc2n1`, the Potency is 1.58 µM (active).

With `COc1ccc(C(=O)/C=C/c2cn(CC(O)CN3CCN(C)CC3)c3ccccc23)cc1OC` (stereo not drawn), the Potency entry was “inactive”.

On to `O=C(NC1CCCc2ccccc21)c1ccccc1Cl` (stereo not drawn), for which the Potency result is “inactive”.

For the compound `CN1CCN(C(=O)c2cc3nc(-c4ccco4)cc(C(F)(F)F)n3n2)CC1`, the Potency result was “inactive”.

Turning to `C/C(=N\NC(=O)c1cc2ccccc2cc1O)c1ccc(C)o1`, the Potency result was “inactive”.

On to `CC(=O)N1Cc2cc(C(=O)NCc3cccc(F)c3)nc(-c3cccc(C4=CCCCC4)c3)c2[C@H]1CCO`, for which the Potency is 35.5 µM (active).

For the compound `Cc1cc(N2CCOCC2)nc2ccc(NC(=O)CCC(=O)N3CCCC(C)C3)cc12` (stereo not drawn), the Potency entry was “inactive”.

On to `COC1=C(OC)C(=O)C(Sc2ccc3ccccc3c2)=CC1=O`, for which the Potency is 33.6 µM (active).

With `Cc1ccc(O)c(NC(=S)NC(=O)c2ccc(-c3ccc(Cl)cc3)o2)c1`, the Potency was 22.4 µM (active).

Consider `CCOc1cc(/C=C2\COc3ccccc3C2=O)cc(Br)c1OCC(=O)N(C)C`, for which the Potency was 28.2 µM (active).

For the compound `Cc1ccc(C)c(CSc2cn(CCNC(=O)c3cccs3)c3ccccc23)c1`, the Potency was 31.6 µM (active).

For the compound `CCC(=O)Nc1c(C#N)c2nc3ccccc3nc2n1-c1ccc(C)cc1`, the Potency entry was “inactive”.

For the compound `COc1c(Br)cc(/C=N/n2c(S)nnc2-c2ccccc2)c(O)c1Br`, the Potency result was “inactive”.

As for `c1cc(SC2CCCCC2)cc(-c2nc3cnccn3c2NC2CCCCC2)c1`, the Potency entry is “inactive”.

Consider `Cc1nc(-c2ccc([N+](=O)[O-])cc2)c(-c2ccccc2)o1`, for which the Potency result was “inactive”.

For `COCCNC(=O)c1c(N)n(CCC2=CCCCC2)c2nc3ccccc3nc12`, the Potency result was “inactive”.

Turning to `Oc1nncc2c3ccccc3n(Cc3cccc(Cl)c3)c12`, the Potency entry is “inactive”.

For `O=c1c2ccccc2oc2cc(NCCCN3CCOCC3)ccc12`, the Potency entry was “inactive”.

With `CCOC(=O)N/N=C/c1cn(CCCOc2ccc(C)cc2)c2ccccc12`, the Potency result was “inactive”.

For the compound `Cc1ccc(C)c(NC(=O)c2cc3ccccc3o2)c1`, the Potency result was “inactive”.

`Cc1cccc(NC(=O)c2[nH]cnc2C(=O)NCCCCCNC(=O)OC(C)(C)C)c1`: the Potency was 20 µM (active).

As to `O=C(c1ccc(Br)cc1)C(CN1CCOCC1)c1ccccc1` (stereo not drawn), the Potency was 29.9 µM (active).

For the compound `COc1cc2c(cc1OC)CN(S(=O)(=O)c1ccccc1F)CC2`, the Potency entry is “inactive”.

For the compound `C/C(=N\Nc1ccc([N+](=O)[O-])cc1)c1cc2ccccc2o1`, the Potency entry was “inactive”.

On to `CCOC(=O)C1(Cc2cccc(F)c2)CCN(Cc2cn(CC)nc2C)CC1`, for which the Potency entry is “inactive”.

As for `C=Cc1ccc(Cn2c(C(=O)O)c(CNC3CCCC3)c3ccc(C)cc32)cc1`, the Potency was 44.7 µM (active).

With `C=C(C)COc1ccc(-c2ncncc2-c2ccc(Br)cc2)c(O)c1`, the Potency result is “inactive”.

For the compound `CN(C)c1ccc2c(O)ccnc2c1`, the Potency result was “inactive”.
